Source: PubChem
PfHsp40 yeast – compounds rescuing yeast from Plasmodium falciparum HSP40 toxicity. S. cerevisiae expressing PfHsp40, growth rescue, ATP luminescence. growth rescue, % at 12.5 µM. hit rate 0.68% among 340,000; in the data active = growth rescue above about 28%, passing the limit was not always enough;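 also: yeast W303a lacking pdr1 and pdr3 grown in galactose medium; growth measured after three days at 30 °C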
CCHFV vOTU inh – CCHFV vOTU protease inhibition | AID 651958 | hit rate 0.55% among 370,000 | Pep-AMC fluorescence | inhibition, % at 11.5 µM; in the data active = inhibition above about 30%; also: 0% = vehicle wells with enzyme and 100% = no enzyme wells
Sa ugtP lethal – kills S. aureus RN4220 lacking UgtP; S. aureus RN4220 ugtP deletion, OD600 growth, 16 h; growth inhibition, % (concentration not given with the values); hit rate 0.54% among 330,000; AID 1259309; in the data active = growth inhibition above about 68%;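 also: plate controls were untreated wells for no effect and antibiotic for full effect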
BJeLR lethal – kills HRASV12-expressing BJeLR cells. BJeLR (HRASV12) viability, CellTiter-Glo ATP luminescence, 48 h. inhibition, % (no concentration beside the values). hit rate 0.17% among 300,000; in the data active = inhibition above about 50%
Sa RN4220 lethal – kills Staphylococcus aureus RN4220; S. aureus RN4220 growth, OD600, 16 h; inhibition, % (concentration not given with the values); hit rate 0.33% among 330,000; AID 1259311; in the data active = inhibition above about 85%;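 also: plate controls were untreated cells for no effect and reference antibiotic for full effect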
Starred values were filed as active, the others as inactive; u = inconclusive; x = no result shown. Most compounds without a hit are left out; they make up all but 1.6% or so of the library.

SMILES | PfHsp40 yeast | CCHFV vOTU inh | Sa ugtP lethal | BJeLR lethal | Sa RN4220 lethal
c1ccc(Cn2cc(-c3cccnc3)cn2)cc1 | 553* | 14 | -1 | x | 4
CC1CCc2c(N3CCC(O)CC3)c(F)cc3c(=O)c(C(=O)O)cn1c23 (stereo not drawn) | 1 | -1 | 99* | x | 99*
CCCC=C(CCC)C(NC(=O)Cc1ccccc1)c1ccc(C(=O)OC)cc1 (stereo not drawn) | x | x | 8 | x | -4
CCCCOC(=O)Nc1sc2c(c1C(=O)OC)CCC2 | 0 | 14 | 92* | 1 | 7
O=C(N/N=C1/CC2CCC1C2)c1cc2ccccc2cc1O (stereo not drawn) | 33* | 22 | x | -11 | x
C=CCn1c(-c2cc(-c3ccc(C)cc3)nc3ccccc23)n[nH]c1=S | 414* | 8 | -3 | 2 | 3
CC(C)C[C@@H]1CN=C(N)N1C[C@@H]1CCCN1C[C@@H](C(C)C)N1C[C@@H](Cc2ccccc2)N(CCCC2CCCC2)C1=N | 2 | 1 | 101* | x | 101*
COc1cc(C=NNc2nc(C)cc(=O)[nH]2)ccc1O | x | x | 2 | x | 1
N#CC1=C(S)N(c2ccccc2)C(c2ccc(-c3cc(Cl)ccc3Cl)o2)NC1=O (stereo not drawn) | 0 | 10 | 7 | 9 | 10
CN(C)c1ccc(NC(=O)C=Cc2c(Cl)cccc2Cl)cc1 | x | x | -11 | x | 8
CC(=O)Nc1ccc(S(=O)(=O)NC2=C(N3CCN(Cc4ccccc4)CC3)C(=O)c3ccccc3C2=O)cc1 | 1 | 28 | -4 | -3 | 13
Cc1ccc(CNC(=O)c2ccc3c(=O)c(O)c(-c4ccc(C)cc4)[nH]c3c2)cc1 | 164* | 3 | -20 | -1 | 4
CC1CCCCC1Nc1nc2ccc(Cl)cc2n2cnnc12 (stereo not drawn) | 27* | 21 | -13 | 11 | 1
CCCCCc1ccc(OCCCC[n+]2ccccc2)c(CCCCC)c1 | 135* | x | 93 | 22 | 101*
CC(CNC(=O)C1CCCCC1)NC(=O)C1CCCCC1 (stereo not drawn) | 80* | 7 | 2 | 8 | 1
Oc1ccc(/C=N/Nc2nccnc2Cl)c(O)c1 | 8 | 5 | x | 68* | x
Cc1ccc(CN2C(=O)CCC2C(=O)NCc2ccc(F)cc2)cc1 (stereo not drawn) | 63* | 7 | 0 | 5 | 4
CC1=NN(c2ccccc2)C(=O)C1=Cc1ccccc1 | x | 17 | x | x | x
CC(=O)c1ccc(NC(=O)COC(=O)C2C3CC4OC(=O)C2C4C3)cc1 (stereo not drawn) | 0 | 12 | 1 | 4 | 0
Cc1cc(C)cc(Nc2nc3ccc(C)cc3n3cnnc23)c1 | -1 | 13 | -7 | -4 | 0
O=C(CNC(=O)c1cccc(Cl)c1)Nc1ccc(Br)cc1C(=O)c1ccccc1 | 36* | 10 | -14 | -9 | 0
O=C(CSc1ccccn1)Nc1ccc(NC(=O)CSc2ccccn2)cc1 | -2 | -4 | 2 | -1 | 2
Cc1ccc(-c2c[n+](CC(=O)OCc3ccccc3)c3n2CCC3)cc1 | 0 | -6 | 8 | -6 | 4
COc1ccc(N2CCN(C(=O)c3ccc(CS(=O)Cc4ccc(C)cc4)o3)CC2)cc1 (stereo not drawn) | 0 | 6 | 96* | -8 | -7
CCCCn1c(=O)c(C(=O)Nc2ncccc2C)c(O)c2ccccc21 | u | 17 | 100* | 4 | 67
SMILES | PfHsp40 yeast | CCHFV vOTU inh | Sa ugtP lethal | BJeLR lethal | Sa RN4220 lethal
CC(C)(C)C1CCc2c(C(=O)NN=Cc3cccs3)csc2C1 (stereo not drawn) | x | x | -7 | x | -13
CC1CC(=NO)C(C)CN1 (stereo not drawn) | x | x | -5 | x | -3
O=C(/C=C/c1ccco1)NC(=S)Nc1ccccc1 | 5 | 11 | 93* | 1 | 2
O=C(CCNC(=O)c1ccc(Cl)cc1)NC1CCCCCC1 | 0 | 0 | 21 | x | 13
Cc1nn(-c2ccccc2)nc1C(=O)Nc1nnc(C(F)(F)F)s1 | 1 | -6 | 86* | -11 | 79
COC(=O)c1cccc(-n2sc3ccccc3c2=O)c1 | 119* | 6 | x | x | x
O=C1C=CC(=O)N1c1ccc2ccccc2c1 | 766* | -5 | 1 | x | -1
COc1cc(C(=O)Oc2cccc(C=NNC(=O)c3cccnc3)c2)cc(OC)c1OC | x | x | 0 | x | 0
O=c1[nH]c2cc(Br)cnc2nc1C=C(O)c1ccc(F)cc1 | x | x | -25 | x | 4
CC(C)c1ccc(S(=O)(=O)/N=C2\C=C(NS(=O)(=O)c3ccccc3)C(=O)c3ccccc32)cc1 | 2 | 68* | -5 | 7 | 14
CCCCCCCCn1ccc(=N)cc1 | 0 | 6 | 14 | 21 | 4
NC(=O)c1cccc2c1-c1ccccc1C2=NNC(N)=S | x | x | -3 | x | 0
